# Measured values published in PubChem BioAssay.
# Activity calls are given as the source filed them.
# Key:
# [1] = system: Human papillomavirus type 1a protein E7 (residues 44-93); assay: HPV1a E7 fragment binders on microarrays, primary screen, biochemical, small-molecule microarray, residues 44-93, 635 nm fluorescence (AID 1108); conditions: small-molecule microarray binding, fluorescence 635 nm; higher = more signal;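 note: E7 fragment applied at 1 µg/mL in TBST for 1 h at 4 C; score combines spot fluorescence with its signal to noise ratio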
# [2] = modulators of HCV replicon luciferase signal, primary screen, HCV replication inhibitor project, Huh7 cells, luciferase reporter (AID 1109); conditions: 48 h, higher = more signal;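 note: huh7 hepatoma cells harbouring a luciferase neomycin HCV replicon reporter; luciferase luminescence as measure of HCV replicon replication; test concentration not given here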
# [3] = molecular target: Left-right determination factor 2 (Homo sapiens) (UniProt O00292); assay: LEFTY2 binders on small-molecule microarrays, primary screen, biochemical, small-molecule microarray, 635 nm fluorescence scan (AID 1110); conditions: LEFTY2 binding, higher = more signal
# Sequence of Left-right determination factor 2 (Homo sapiens) (O00292 whole entry, looked up): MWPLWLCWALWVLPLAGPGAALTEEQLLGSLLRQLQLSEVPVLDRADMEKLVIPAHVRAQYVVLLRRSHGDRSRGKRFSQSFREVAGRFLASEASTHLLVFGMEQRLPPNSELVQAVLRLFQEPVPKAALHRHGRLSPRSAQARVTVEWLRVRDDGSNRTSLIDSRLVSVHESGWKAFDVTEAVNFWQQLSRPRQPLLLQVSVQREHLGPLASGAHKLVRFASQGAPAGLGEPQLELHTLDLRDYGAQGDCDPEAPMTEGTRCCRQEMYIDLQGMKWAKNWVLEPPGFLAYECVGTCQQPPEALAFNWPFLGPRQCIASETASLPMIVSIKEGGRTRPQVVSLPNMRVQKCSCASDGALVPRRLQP
# [4] = molecular target: Calmodulin-1 (Homo sapiens) (UniProt P0DP23); assay: CALM1 binders on microarrays, EGTA buffer, profiling panel, biochemical, small-molecule microarray, Cy5-labelled CALM1 (AID 1111); conditions: Cy5-CALM1 binding fluorescence, higher = more signal;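 note: labelled calmodulin applied in Tris saline Tween buffer holding calcium plus EGTA and DTT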
# [5] = molecular target: Calmodulin-1 (Homo sapiens) (UniProt P0DP23); assay: calcium-bound CALM1 binders on microarrays, profiling panel, artefact control for SMM control-protein annotation, biochemical, small-molecule microarray, Cy5-labelled CALM1, plus calcium (AID 1112); conditions: Cy5-CALM1 binding fluorescence, higher = more signal;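 note: score merges spot fluorescence with signal to noise from triplicate slides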
# [6] = small-molecule microarray binders of probe aWnt5a, primary screen, biochemical, biotinylated probe, 635/667 nm fluorescence (AID 1113); conditions: higher = more signal;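 note: score merges 667 nm fluorescence intensity with signal-to-noise per printed feature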
# [7] = small-molecule microarray binders of probe aShh, primary screen, biochemical, biotinylated probe, 635/667 nm fluorescence (AID 1114); conditions: higher = more signal;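 note: probe is biotin-labelled aShh protein from a stem cell growth factor screen; measures binding of labelled protein to compounds printed on the slide; score merges feature fluorescence at 667 nm with signal-to-noise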
# [8] = small-molecule microarray binders of probe aNog, primary screen, biochemical, biotinylated probe, 635/667 nm fluorescence (AID 1115); conditions: higher = more signal;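 note: probe is biotinylated aNog protein used at 0.15 µg/mL for 1 h at 4 C; z-score combines 667 nm fluorescence of each spot with its signal to noise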
# [9] = molecular target: Torsin-1A-interacting protein 1 (Homo sapiens) (UniProt Q5JTV8); assay: LAP1 binders from COS7 cell lysate, primary screen, small-molecule microarray, 635/667 nm fluorescence (AID 1116); conditions: COS7-hLAP1 lysate binding, 635 nm fluorescence, higher = more signal
# Sequence of Torsin-1A-interacting protein 1 (Homo sapiens) (Q5JTV8 whole entry, looked up): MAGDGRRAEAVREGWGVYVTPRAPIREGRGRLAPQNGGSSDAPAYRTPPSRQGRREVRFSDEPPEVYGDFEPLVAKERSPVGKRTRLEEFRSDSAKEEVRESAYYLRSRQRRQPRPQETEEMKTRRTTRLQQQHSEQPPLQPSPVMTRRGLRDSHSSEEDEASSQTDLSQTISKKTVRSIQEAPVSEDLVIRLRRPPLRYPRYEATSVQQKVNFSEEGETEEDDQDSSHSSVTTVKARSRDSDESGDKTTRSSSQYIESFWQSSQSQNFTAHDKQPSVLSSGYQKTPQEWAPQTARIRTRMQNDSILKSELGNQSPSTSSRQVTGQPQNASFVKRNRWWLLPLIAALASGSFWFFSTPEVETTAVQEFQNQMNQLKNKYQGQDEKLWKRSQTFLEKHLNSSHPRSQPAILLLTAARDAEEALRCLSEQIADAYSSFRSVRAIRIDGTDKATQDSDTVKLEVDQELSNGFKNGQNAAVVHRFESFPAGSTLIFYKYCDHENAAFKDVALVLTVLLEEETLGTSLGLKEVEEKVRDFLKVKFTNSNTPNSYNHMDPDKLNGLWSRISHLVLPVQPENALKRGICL
# [10] = molecular target: Alpha-bungarotoxin (Bungarus multicinctus) (UniProt P60615); assay: alpha-bungarotoxin binders on microarray, profiling panel, artefact control for SMM control protein annotation, biochemical, small-molecule microarray, Alexa647 label, 635/667 nm fluorescence (AID 1117); conditions: alpha-BTX-A647 binding fluorescence, higher = more signal
# Sequence of Alpha-bungarotoxin (Bungarus multicinctus) (P60615 whole entry, looked up): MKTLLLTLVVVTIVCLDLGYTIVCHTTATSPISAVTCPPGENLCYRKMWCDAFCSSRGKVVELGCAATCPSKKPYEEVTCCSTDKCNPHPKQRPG
# Albumin (Bos taurus) = Albumin (Bos taurus) (UniProt P02769); assay: bovine serum albumin binders on microarray, profiling panel, artefact control for SMM control protein annotation, biochemical, small-molecule microarray, Alexa647 label, 635/667 nm fluorescence (AID 1118); conditions: BSA-A647 binding, fluorescence 635 nm, higher = more signal;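 note: score merges 667 nm emission intensity and signal-to-noise per printed compound spot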
# Sequence of Albumin (Bos taurus) (P02769 whole entry, looked up): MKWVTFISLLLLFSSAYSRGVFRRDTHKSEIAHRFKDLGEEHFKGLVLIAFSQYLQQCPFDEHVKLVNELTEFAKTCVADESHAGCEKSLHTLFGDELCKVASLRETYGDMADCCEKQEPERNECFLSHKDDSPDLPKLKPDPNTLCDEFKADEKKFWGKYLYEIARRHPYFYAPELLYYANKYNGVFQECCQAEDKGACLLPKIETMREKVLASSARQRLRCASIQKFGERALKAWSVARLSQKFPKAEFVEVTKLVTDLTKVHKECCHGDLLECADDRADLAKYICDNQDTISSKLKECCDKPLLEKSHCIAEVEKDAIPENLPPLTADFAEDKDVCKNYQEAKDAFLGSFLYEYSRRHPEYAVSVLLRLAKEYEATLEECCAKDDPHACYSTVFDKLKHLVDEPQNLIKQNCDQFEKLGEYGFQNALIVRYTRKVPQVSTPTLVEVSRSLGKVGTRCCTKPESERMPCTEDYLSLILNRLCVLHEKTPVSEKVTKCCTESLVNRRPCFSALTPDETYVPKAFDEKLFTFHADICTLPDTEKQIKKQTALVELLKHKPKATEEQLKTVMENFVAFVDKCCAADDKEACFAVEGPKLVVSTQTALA
# [11] = small-molecule microarray binders of probe aXIP, primary screen, biochemical, NeuroSMM set, 635/667 nm fluorescence (AID 1119); conditions: higher = more signal, called active from +8 up or from −8 down;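 note: probe is the protein aXip251-270 applied at 1 µg/mL to compound-printed slides; binding of probe to printed compounds measured as 667 nm fluorescence plus signal to noise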
# [12] = small-molecule binders of probe aNOTCH3, primary screen, biochemical, small-molecule microarray, 635/667 nm fluorescence (AID 1120); conditions: higher = more signal;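 note: probe is a biotin-tagged antibody raised against NOTCH3 rather than NOTCH3 protein; score merges spot fluorescence near 667 nm with spot signal to noise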
# [13] = small-molecule binders of probe aNOTCH2, primary screen, biochemical, small-molecule microarray, 635/667 nm fluorescence (AID 1121); conditions: higher = more signal;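 note: score merges feature fluorescence read at 667 nm with its signal to noise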
# [14] = molecular target: Carbonic anhydrase 2 (Homo sapiens) (UniProt P00918); assay: CAII small-molecule binders, profiling panel, biochemical, small-molecule microarray, Alexa647-labelled CAII (AID 1122); conditions: CAII-A647 binding fluorescence, higher = more signal
# [15] = COS7 lysate on small-molecule microarray, probe aHis, 635 nm (AID 1123); conditions: COS7 cell lysate, fluorescence, higher = more signal;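 note: z-score combines 667nm fluorescence intensity with signal-to-noise per printed compound spot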
# [16] = compound binding in COS7 lysate, probe aLAP1, primary screen, cell lysate, small-molecule microarray (AID 1124); conditions: probe aLAP1, fluorescence, higher = more signal;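 note: lysate comes from COS7 cells expressing LAP1 and is applied at 0.3 µg/mL; score merges spot fluorescence near 667 nm with signal-to-noise over triplicate slides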
# Sam68 (KHDRBS1) = assay: Sam68 small-molecule binders, primary screen, biochemical, small-molecule microarray, 635 nm fluorescence (AID 1125); conditions: small-molecule microarray binding, higher = more signal;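 note: score merges 667 nm channel intensity with signal to noise over triplicate slides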
# [17] = system: Chordin-like protein 2 (CHRDL2); assay: CHRDL2 small-molecule binders, primary screen, biochemical, small-molecule microarray, 635 nm fluorescence (AID 1126); conditions: small-molecule microarray binding, fluorescence 635 nm; higher = more signal;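 note: printed compound slides probed with Chrdl2 protein at 4 µg/mL for 1 h at 4 C; score merges 667 nm emission intensity with signal to noise over three replicate slides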
# [18] = molecular target: Concanavalin-A (Canavalia ensiformis) (UniProt P02866); assay: ConA small-molecule binders, primary screen, artefact control for SMM control protein annotation, biochemical, small-molecule microarray, Alexa647 label, 635 nm (AID 1127); conditions: ConA-A647 binding fluorescence, higher = more signal;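 note: z combines 667 nm emission intensity with signal-to-noise across three replicate slides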
# Sequence of Concanavalin-A (Canavalia ensiformis) (P02866 whole entry, looked up): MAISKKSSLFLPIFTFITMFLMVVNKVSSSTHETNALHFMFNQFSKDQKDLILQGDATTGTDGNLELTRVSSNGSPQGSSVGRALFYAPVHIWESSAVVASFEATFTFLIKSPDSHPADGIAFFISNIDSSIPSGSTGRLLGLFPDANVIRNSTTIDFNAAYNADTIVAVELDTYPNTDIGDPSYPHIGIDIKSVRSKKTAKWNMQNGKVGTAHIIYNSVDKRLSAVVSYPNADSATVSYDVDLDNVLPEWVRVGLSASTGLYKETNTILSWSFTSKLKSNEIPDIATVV
SMILES,composite z-score [1],z-score [2],composite z-score [3],composite z-score [4],composite z-score [5],composite z-score [6],composite z-score [7],composite z-score [8],composite z-score [9],composite z-score [10],composite z-score (Albumin (Bos taurus)),composite Z-score [11],composite z-score [12],composite z-score [13],composite z-score [14],composite z-score [15],composite z-score [16],composite z-score (Sam68 (KHDRBS1)),composite z-score [17],composite z-score [18]
COc1cc2c(cc1O)C(c1cccs1)N(Cc1cc3c(cc1Br)OCO3)CC2 (stereo not given),1.48,-2.05,0.236,1.88,0.602,-0.0286,0.23,1.03,1.14,2.08,0.794,0.715 (inactive),0.0438,-0.0397,0.723,2.92,1.03,1.04,0.417,1.12
COc1ccc(C#Cc2ccc3c(c2)[C@]2(C(=O)N3)[C@H](c3ccc(OCCO)cc3)N3[C@H](c4ccccc4)[C@H](c4ccccc4)OC(=O)[C@H]3[C@@H]2C(=O)NC[C@H](O)c2ccccc2)cc1,1.43,-2.21,0.428,1.12,-0.126,-0.0462,-0.0146,-0.157,0.64,1.87,0.615,-0.128 (inactive),0.779,-0.0531,0.496,1.71,0.117,1.3,0.152,1.02
C=CC[C@H](OC(=O)Nc1ccc(SC)cc1)c1ccc(O)c2ccccc12,1.4,-4.92,0.679,1.28,0.411,-0.0819,0.23,-0.134,0.986,1.78,0.923,-0.285 (inactive),0.152,-0.107,0.634,1.72,0.368,1.29,0.975,1.16
CC(C)C(CO)N1C(=O)[C@@H]2C3C(=O)OCCC/C=C\[C@H]3OC23C=CCN(Cn2nnc4ccccc42)C(=O)[C@@H]13 (stereo not given in full),1.32,0.236,-0.874,-0.42,0.0878,-0.202,-0.229,0.407,1.92,-1.15,-0.37,-0.0983 (inactive),-0.256,-0.181,0.885,0.295,0.685,0.713,-0.81,-0.662
C=CCNC(=O)[C@H]1[C@@H]2C(=O)O[C@@H](c3ccccc3)[C@@H](c3ccccc3)N2[C@@H](c2ccccc2OCCO)[C@]12C(=O)N(C(=O)OCCOC)c1ccc(C#CC3(O)CCCCCC3)cc12,1.25,-2.88,0.371,1.09,0.647,-0.0239,0.176,-0.168,1.22,0.996,0.604,0.359 (inactive),0.0225,0.0018,0.309,1.79,1.05,1.29,0.174,0.815
COC(=O)[C@@H]1N=C(c2ccc(OCCCO)cc2)O[C@@H]1C,0.783,2.62,0.309,-0.226,-1.2,-0.148,0.233,-0.356,1.71,-0.294,-0.867,-0.385 (inactive),0.0893,-0.082,-0.153,-0.223,0.905,0.973,-0.155,0.0255
